Experimental data published in PMC8384837, “Expanding the binding specificity for RNA recognition by a PUF domain”.

What was measured:
Assay in all cases: yeast three-hybrid, YBZ-1, SC-Leu-His + 0.5 mM 3-AT, 4 days
Conditions in all cases: tags: N-Gal4 AD-HA kept; label: inside an RPR1-promoter hybrid RNA with tandem MS2 sites; ssRNA
PUM1 PUF domain R5-RHQ = PUM1 PUF domain R5-RHQ (Homo sapiens, UniProt Q14671 828-1176, C1007R;R1008H)
Summary of the method: (§1)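 Matching RNA elements and Pumilio-1 PUF domain libraries, randomized at the three base-contacting residues of every repeat, were co-expressed from a centromeric plasmid in strain YBZ-1 (LexA–MS2 coat fusion, HIS3 reporter). The repeat regions were PCR-amplified and Illumina-sequenced from cells grown four days on SC-Leu (input) or SC-Leu-His + 0.5 mM 3-AT (selection). The interaction score is the log change in variant frequency from input to selection. It is computed in log2, with a pseudocount of 1 for absent variants.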

PUM1 PUF domain R3-RRC = PUM1 PUF domain R3-RRC (Homo sapiens, UniProt Q14671 828-1176, C935R;Q939C)
Summary of the method: as §1

PUM1 PUF domain R3-TWW = PUM1 PUF domain R3-TWW (Homo sapiens, UniProt Q14671 828-1176, C935T;R936W;Q939W)
Summary of the method: as §1

PUM1 PUF domain R6-RFC = target: T1, PUM1 PUF domain R6-RFC (Homo sapiens, UniProt Q14671 828-1176, N1043R;Y1044F;Q1047C)
T1 sequence: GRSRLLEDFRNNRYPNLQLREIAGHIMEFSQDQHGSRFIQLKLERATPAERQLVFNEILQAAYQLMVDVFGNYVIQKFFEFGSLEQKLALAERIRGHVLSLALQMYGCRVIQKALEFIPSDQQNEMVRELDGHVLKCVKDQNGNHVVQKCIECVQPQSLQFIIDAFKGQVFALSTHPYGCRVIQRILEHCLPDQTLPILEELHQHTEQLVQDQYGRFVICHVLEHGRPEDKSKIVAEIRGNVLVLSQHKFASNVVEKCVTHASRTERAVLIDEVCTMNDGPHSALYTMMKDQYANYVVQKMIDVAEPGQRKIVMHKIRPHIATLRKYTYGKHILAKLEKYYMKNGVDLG
Summary of the method: as §1

GGCUAGAACUAGUGGAUCCCCCGGCGCCCGGCGGCUCGAGCCCGGGUAAGUGUGAAUAGUCUGCAUGCCGCCGGGCGCCAUGCCUGCAGGUCGACUCUAGAAAACAUG
binding signal (PUM1 PUF domain R5-RHQ): 4.24 log2 enrichment (interaction score)

GGCUAGAACUAGUGGAUCCCCCGGCGCCCGGCGGCUCGAGCCCGGGUAAGUGUAAUUAGUCUGCAUGCCGCCGGGCGCCAUGCCUGCAGGUCGACUCUAGAAAACAUG
binding signal (PUM1 PUF domain R3-RRC): 3.79 log2 enrichment (interaction score) | binding signal (PUM1 PUF domain R3-TWW): 1.77 log2 enrichment (interaction score)

GGCUAGAACUAGUGGAUCCCCCGGCGCCCGGCGGCUCGAGCCCGGGUAAGUGAAAAUAGUCUGCAUGCCGCCGGGCGCCAUGCCUGCAGGUCGACUCUAGAAAACAUG
binding signal (PUM1 PUF domain R6-RFC): 1.2 log2 enrichment (interaction score)
